Source: PubChem (National Center for Advancing Translational Sciences (NCATS))
Most compounds without a hit are left out; they make up all but 3.1% or so of the library.
Mito fusion yeast: qHTS Assay for Small Molecule Inhibitors of Mitochondrial Division or Activators of Mitochondrial Fusion | S. cerevisiae fusion-defective mutant growth rescue, CellTiterGlo 48 h | Potency, µM (titrated, usually from 46.1 µM), actives largely listed as activators | actives 0.23% (n = 320,000) | AID 485298, 2010; further: nearly all actives have a fitted effect of over 45% in size
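Luminescent cell viability in 1536-well qHTS format served as the measure of rescued growth in ts fusion-mutant S. cerevisiae cultured on non-fermentable YPEG for 48 hours at 37C.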
TrxR1 inh: qHTS Assay for Inhibitors of Mammalian Selenoprotein Thioredoxin Reductase 1 (TrxR1): qHTS; Potency, µM (doses to about 114 µM), usual class: inhibitors; actives 1% (n = 390,000); Thioredoxin reductase 1, cytoplasmic (Rattus norvegicus), O89049; recombinant rTrxR1, NADPH fluorescence consumption, selenite substrate; further: nearly all actives have a fitted effect of over 65% in size
Target sequence (O89049 whole entry, looked up): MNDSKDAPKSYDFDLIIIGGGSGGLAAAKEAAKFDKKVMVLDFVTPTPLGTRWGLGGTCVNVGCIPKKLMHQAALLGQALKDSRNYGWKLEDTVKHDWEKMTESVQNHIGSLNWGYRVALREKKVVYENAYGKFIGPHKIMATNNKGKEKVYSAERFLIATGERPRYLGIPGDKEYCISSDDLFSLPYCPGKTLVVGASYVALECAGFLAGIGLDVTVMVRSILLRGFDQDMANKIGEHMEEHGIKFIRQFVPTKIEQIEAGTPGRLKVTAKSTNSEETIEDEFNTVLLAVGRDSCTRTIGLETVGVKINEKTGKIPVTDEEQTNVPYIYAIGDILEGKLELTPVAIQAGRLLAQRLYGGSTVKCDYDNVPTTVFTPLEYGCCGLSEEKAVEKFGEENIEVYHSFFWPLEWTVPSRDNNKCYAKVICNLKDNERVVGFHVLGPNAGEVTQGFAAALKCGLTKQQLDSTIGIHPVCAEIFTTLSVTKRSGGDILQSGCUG
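Rat TrxR1 (90 nM in the dispensed reagent) was pre-reduced with 400 uM NADPH for 5 min at room temperature, then incubated with compound for 15 min. After 400 uM selenite was added, NADPH fluorescence (Ex 340/Em 450 nm) was followed for 8 min.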
TrxR1 substrate: qHTS Assay for Substrates of Mammalian Selenoprotein Thioredoxin Reductase 1 (TrxR1): qHTS | actives 0.01% (n = 390,000) | Potency, µM (titrated, usually from 114 µM) | Thioredoxin reductase 1, cytoplasmic (Rattus norvegicus), O89049 | purified TrxR1 substrate turnover, NADPH consumption readout | AID 588456, 2011; further: nearly all actives have a fitted effect of over 50% in size
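Rat TrxR1, dispensed at 90 nM, was prereduced with 400 uM NADPH (final) for 5 min at ~22 deg C, then incubated with compound 15 min before 400 uM selenite. A first-read NADPH fluorescence drop versus no-compound background flagged substrates.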
A549 tox: Nrf2 qHTS screen for inhibitors: counterscreen for cytotoxicity; AID 504648, 2011; actives 0.16% (n = 390,000); Potency, µM (series often up to 46 µM), actives largely listed as inhibitors; A549 ARE-Fluc cells, CellTiter-Fluor viability, 18-24 h
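A549 ARE_Fluc cells in 5% FBS OPTI-MEM were exposed to compounds in concentration-response for 18-24 h at 37 deg C. Viability was read by CellTiter-Fluor fluorescence (Ex 405/Em 525) after 30 min, before the luciferase read.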
IDH1 R132H inh: qHTS for Inhibitors of mutant isocitrate dehydrogenase 1 (IDH1): qHTS; AID 602179, 2012; IDH1-R132H enzyme, NADPH consumption, diaphorase/resazurin fluorescence; actives 0.093% (n = 390,000); Potency, µM (doses to about 76.6 µM), most hits filed as inhibitors; further: nearly all actives have a fitted effect of over 65% in size
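IDH1-R132H (0.5 ug/mL) preincubated 30 min with compound, then NADPH (0.016 mM) and alpha-KG (2 mM) added; 80 min at RT, pH 7.5. Remaining NADPH coupled via diaphorase/resazurin to fluorescence (540/590 nm); concentration-response curves normalized to no-enzyme control.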
Nrf2 block: Nrf2 qHTS screen for inhibitors; Potency, µM (top dose mostly 46 µM), usual class: inhibitors; A549 ARE-Fluc reporter, luciferase luminescence, 18-24 h; AID 504444, 2011; actives 2.1% (n = 360,000); further: nearly all actives have a fitted effect of over 60% in size
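In this cell-based qHTS, ARE-driven firefly luciferase in A549 cells reports Nrf2 activity; the luminescent signal after BugLite lysis is the measured value, with a prior CellTiter-Fluor read for cell health.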
Hits are given with their value; - = inactive; ? = inconclusive; . = no result shown; [ ] = dose if it differs, or a comment. The call rests on the fitted dose curve; in most records, active means well fitted curve in the direction sought with a large enough effect; inconclusive means small, poorly fitted or top-dose-only effect, or another doubt; inactive means no such curve, though single readings can be large; an effect the other way counts as inactive or inconclusive.

SMILES | Mito fusion yeast | TrxR1 inh | TrxR1 substrate | A549 tox | IDH1 R132H inh | Nrf2 block
COc1ccc2nc(N(Cc3cccnc3)C(=O)CCc3ccccc3)sc2c1 | . | - | - | - | - | .
O=C(c1ccc(CSc2nc3ccncc3[nH]2)cc1)N1CCN(c2cccc(Cl)c2)CC1 | - | - | - | - | - | 21µM
O=C(N/N=C/c1ccc([N+](=O)[O-])o1)c1ccc(O)cc1 | - | 20µM | - | 20.6µM | - | 20.6µM
C=CCC[C@@H](Cc1ccc(F)cc1)C(=O)OC[C@@H](NC(=O)[C@@H](CC=C)CC(=O)N[C@@H](CO)Cc1ccccc1)C(C)(C)C | . | - | - | ? | - | 21µM
O=C(Nc1ccc(Oc2ccccc2)nc1)C1CCN(Cc2cccc(F)c2)CC1 | - | - | - | ? | - | 18.4µM
O=C(CSc1nc(C2CC2)nc2ccccc12)N1CCCCC1 | - | - | - | - | - | ?
CCC(=O)Oc1ccc2c(c1)O/C(=C\c1ccco1)C2=O | - | 79µM | - | - | - | -
CN(C)c1cccc(C(=O)N2CCC(c3ccncc3)CC2)c1 | . | - | - | - | - | .
Cc1cccc(N2CCN(C(=O)CS(=O)(=O)Cc3nc(-c4ccccc4F)oc3C)CC2C)c1 (centres undefined) | - | - | - | - | - | 16µM
CC(=O)NC(Cc1ccc([N+](=O)[O-])cc1)C(=O)NCC(N)C(=O)c1ccccc1 (centres undefined) | . | - | - | . | . | .
CSc1nsc(N/N=C/c2ccc3c(c2)OCO3)c1C#N | - | - | - | - | - | -
Cc1cccc(NC2=Nc3ccccc3N3C2=Nc2c(c(C)nn2-c2ccccc2)C3c2ccc(O)c(O)c2)c1 (centres undefined) | - | - | - | ? | ? | ?
CCn1cc2nc(SCc3cccc(C(F)(F)F)c3)n(CCc3ccccc3)c(=O)c2n1 | . | - | - | - | - | 14.6µM
Cc1ccc2scc(N3CCN(c4ccccc4)CC3)c(=O)c2c1 | . | - | - | - | - | .
O=C(Nc1ccc(Nc2ccncc2)cc1)c1ccc([N+](=O)[O-])cc1 | - | - | - | - | - | 18µM
O=C(CSc1nnc(Cc2ccccc2)n1Cc1ccco1)NC12CC3CC(CC(C3)C1)C2 | - | - | - | -[1.84 µM] | - | 26µM
CCCCCn1cc2c(c1-c1ccc(Br)cc1)c(=O)n(C)c(=O)n2C | . | - | - | - | ? | -
CCCN(CC(=O)Nc1ccccc1OC)CC(=O)c1c(N)n(Cc2ccccc2)c(=O)n(C)c1=O | . | - | - | - | - | 13µM
N#Cc1cc2sc3nnc(-c4ccncc4)n3c2cc1C#N | - | - | - | - | - | 6.5µM
Fc1ccc([C@@H]2Nc3ccccc3[C@@H]3C=CC[C@@H]32)cc1 | . | 28µM | - | - | - | -
Cc1c(Br)cnc2ccccc12 | . | ? | - | . | . | .
COc1cccc2c1Oc1nc(-c3ccccc3)nc(SCC(=O)N3CCCCC3)c1C2 | . | - | - | - | - | -
Cc1cc(C(=O)N/N=C/c2cc(Br)c(Br)o2)n[nH]1 | - | 35µM | - | - | - | -
CCOC(=O)c1c(NC(C)=O)sc2c1CCC(C=NCCCN(CC)CC)=C2Sc1ccccc1 | . | 3.55µM | - | - | - | ?
CC(=O)c1cccc(S(=O)(=O)N2CCN(c3nc(-c4cccs4)nc4ccccc34)CC2)c1 | . | - | - | - | . | -
SMILES | Mito fusion yeast | TrxR1 inh | TrxR1 substrate | A549 tox | IDH1 R132H inh | Nrf2 block
COc1ccc(NC(=O)c2c(NCc3ccc(C)o3)sc3c2CCCCC3)c(OC)c1 | . | 20µM | - | - | - | .
O=S(=O)(c1ccc2c(c1)OCCO2)N1CCC(c2nc3ccccc3[nH]2)CC1 | - | - | - | - | - | .
COc1cc(CCC(=O)Nc2ccc(C)c(S(=O)(=O)N(C)C)c2)cc(OC)c1OC | - | - | - | - | - | 23µM
O=c1c2ccccc2nc(/C=C/c2ccc([N+](=O)[O-])cc2)n1CCCO | ? | - | - | - | - | -
O=C(COC(=O)c1ccc(-c2ccc([N+](=O)[O-])cc2)o1)NC(=O)NC12CC3CC(CC(C3)C1)C2 | 10µM | ? | - | - | - | -
COc1ccccc1NC(c1cccnc1)c1ccc2cccnc2c1O (centres undefined) | - | 0.71µM | - | - | - | -
COc1ccc(OC)c(-c2nc(CN3CCN(C(=O)c4ccco4)CC3)c(C)o2)c1 | - | ? | - | - | - | -
CCc1sc(C(=O)Nc2ccc(OC)c(S(=O)(=O)N3CCOCC3)c2)cc1C | . | - | - | - | - | ?
O=S(=O)(NCC1CN(S(=O)(=O)c2c(F)cccc2F)C1)c1ccc2c(c1)OCCO2 | - | - | - | - | . | 12µM
Cc1oc2c(c(C)cc3oc(=O)c(CC(=O)NCCc4ccc(Cl)cc4)c(C)c32)c1C | . | - | - | - | - | -
CCOc1ccccc1OCC(=O)NCc1ccco1 | - | 28µM | - | - | - | -
COc1ccc(/C=C/C(=O)Nc2ccc(N3CCOCC3)cc2)cc1 | - | - | - | - | - | -
CCOC(=O)N1CCC(N2C(=O)c3ccccc3C2Nc2ccccc2C)CC1 (centres undefined) | - | - | - | - | - | -
Clc1ccc(CNc2ncnc3nc[nH]c23)cc1 | . | - | - | ? | . | -
C[N+]1(CC(=O)c2ccc3ccccc3c2)CCOCC1 | . | - | - | . | . | .
O=C(NCc1cccnc1)c1ccc(COc2ccc(Cl)cc2)cc1 | - | - | - | - | - | 23.1µM
COc1ccc(C2c3c(N)nc(CCc4ccccc4)nc3Oc3ccc4ccccc4c32)cc1OC (centres undefined) | . | . | . | - | . | ?
Cn1cnc([N+](=O)[O-])c1Oc1ccc2ccccc2c1 | - | 4µM | -[11.4 µM] | ? | - | ?
COc1cccc2c1C(=O)/C(=C/c1ccc(N(C)C)cc1)C2 | . | - | - | . | . | .
CCN(CC)C(=O)[C@H]1C[C@H](CC(=O)NCC23CC4CC(CC(C4)C2)C3)C(=O)N2CCc3c([nH]c4cc(-c5ccco5)ccc34)[C@]12C | . | - | - | - | - | -
COc1ccc(Cl)cc1NC(=O)COC(=O)CC(C)(C)CC1=NS(=O)(=O)c2ccccc2N1 | . | - | - | - | - | .
Nc1cc(OC(=O)c2ccco2)nn1S(=O)(=O)c1ccc(F)cc1 | - | 7.1µM | - | - | - | -
COc1ccc(S[C@@H](CCN2CC[C@H](NC(=O)OCc3ccccc3)CCC2=O)c2ccccc2)cc1 | . | - | - | - | - | 18µM
Cc1ccc(S(=O)(=O)N2CCOCC2)cc1NC(=O)c1cc2c(s1)CCC2 | - | - | - | - | - | -
Cc1cccc(NC(=O)CSc2nc3ccccc3c(=O)n2C)c1 | - | - | - | - | - | 11.6µM
